High-throughput results (PubChem BioAssay)
DRD3 agonist: qHTS of D3 Dopamine Receptor Agonist: qHTS; AID 652048, 2013; D(3) dopamine receptor (Homo sapiens), P35462; D3R DiscoveRx beta-arrestin cells, luminescence, 90 min; max activation, %; 410,000 tested, 0.58% active; in the data active means max activation above about 30%
Target sequence (P35462 whole entry, looked up): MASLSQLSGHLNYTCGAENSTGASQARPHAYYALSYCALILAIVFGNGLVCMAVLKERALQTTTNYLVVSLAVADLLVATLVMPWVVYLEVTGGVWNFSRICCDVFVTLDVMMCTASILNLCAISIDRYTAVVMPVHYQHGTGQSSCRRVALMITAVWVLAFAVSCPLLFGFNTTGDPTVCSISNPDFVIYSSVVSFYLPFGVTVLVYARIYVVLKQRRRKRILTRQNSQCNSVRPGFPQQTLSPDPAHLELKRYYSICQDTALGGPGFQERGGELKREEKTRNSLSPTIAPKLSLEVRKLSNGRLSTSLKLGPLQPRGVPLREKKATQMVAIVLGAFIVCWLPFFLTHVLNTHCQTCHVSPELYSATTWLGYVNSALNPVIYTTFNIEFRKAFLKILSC
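Agonist-mode cell screen: cells plated at 1500/well and incubated overnight at 37 °C, then exposed to library compounds for 90 min at 37 °C. Detection reagent was added for 30–60 min at room temperature, and luminescence was read.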
D1 antagonist: Antagonist of Human D 1 Dopamine Receptor: qHTS; HEK293 TREx D1 cells, calcium flux, dopamine EC80; hits give low values; activity change, negative = inhibition, % at 10 µM; 360,000 tested, 3.2% active; in the data active means activity change below about -30%
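Tetracycline-induced HEK293 T-REx cells with force-coupled D1 receptor were loaded with a no-wash calcium dye. Compound was added after a 10 s baseline and read kinetically for 180 s; EC80 dopamine was then added and calcium flux followed another 180 s.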
D1 agonist: Allosteric Agonists of the Human D1 Dopamine Receptor: qHTS; AID 504660, 2011; HEK293 T-REx D1 cells, calcium flux, agonist mode; D(1A) dopamine receptor (Homo sapiens), P21728; activation, % at 2 µM; 360,000 tested, 1% active; in the data active means activation above about 30%
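Tetracycline-induced HEK293 TREx D1 cells, force-coupled to calcium signalling, were dye-loaded with a no-wash calcium kit. Compound was pin-added after a 10 s baseline. Fluorescence was read kinetically at 1 cycle/s for 180 s, with calcium rises flagged as agonism.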
DRD3 antagonist: qHTS of D3 Dopamine Receptor Antagonist: qHTS. max response, negative = inhibition, %. D3R cells, DiscoveRx beta-arrestin luminescence, antagonist mode; hits give low values. D(3) dopamine receptor (Homo sapiens), P35462. 360,000 tested, 2.5% active; in the data active means max response below about -50%; inconclusive means no clear call, values can overlap the other calls
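Cells expressing the human receptor were seeded at 1500 cells/well, incubated overnight at 37 degrees C in 5% CO2, then exposed to library compounds with dopamine controls for 90 minutes at 37 degrees C before luminescent detection.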
Chronic BCR inh: qHTS Assay to Find Inhibitors of Chronic Active B-Cell Receptor Signaling; ABC-DLBCL IkBa-CBG/CBR reporter, luminescence ratio, 4 h; Potency, µM (titrated, usually from 46.1 µM), actives largely listed as inhibitors; 340,000 tested, 0.05% active; active means well fitted inhibition curve with a large enough effect in the signal ratio, with a control signal flat, not every such curve was filed as active; inconclusive means small, poorly fitted or top-dose-only effect, or effect the other way, or a change in a side signal; the % refers to the signal ratio
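TMD8 ABC-DLBCL cells carrying doxycycline-inducible green luciferase fused to IkappaBalpha plus unfused red luciferase were exposed to compounds (up to 46 uM) for 4 hrs at 37C. Activity came from the overlap-corrected green/red luminescence ratio.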
D1 potentiator: Potentiators of Human D1 Dopamine Receptor: qHTS. D(1A) dopamine receptor (Homo sapiens), P21728. HEK293 TREx D1 cells, calcium flux, dopamine EC20 potentiation. potentiation, % at 10 µM. 360,000 tested, 0.036% active; in the data active means potentiation above about 30%
Of the large screens only hits and unclear results are named; the others gave an inactive call. Hits are enriched below; roughly 6% of the tested compounds scored in any of these assays.

COc1ccc(C2C(C(=O)c3sc(C)nc3C)=C(O)C(=O)N2CCN2CCOCC2)cc1 (stereo not given)	DRD3 antagonist inconclusive
Cc1c(C(=O)NCCSCc2ccccc2Cl)cccc1[N+](=O)[O-]	none
COc1ccc(-c2ccc(C(=O)NCC3CCOCC3)c3occc23)c(C)c1	none (no result: D1 antagonist, D1 agonist, Chronic BCR inh, D1 potentiator)
CC(=O)Nc1cccc(C(=O)/C=C/c2cccs2)c1	DRD3 antagonist -62, Chronic BCR inh inconclusive
CC(Oc1ccc(C(=O)c2ccccc2)cc1)C(=O)Nc1ccc(S(N)(=O)=O)cc1 (stereo not given)	D1 agonist 38
O=C(CCN1CCC(c2ccccc2)C1)c1cccs1 (stereo not given)	DRD3 antagonist -66.2
COc1ccc(N(CC(=O)N/N=C/c2ccc(-c3ccc([N+](=O)[O-])cc3)o2)S(=O)(=O)c2ccc(C)cc2)cc1	D1 agonist 73.1
Cc1cc(Cl)ccc1OCCCC(=O)NC1CCN(C)CC1	D1 antagonist -42
COc1ccc(Cl)cc1NC(=O)N1CCN(C2CCCCC2)CC1	DRD3 antagonist -57, Chronic BCR inh inconclusive
CCOCc1cc(CN2CCN(c3cccc(Cl)c3)CC2)c(O)c2ncccc12	none (no result: DRD3 antagonist, Chronic BCR inh)
Cc1c(NC(=O)C(C)(C)Oc2ccc(Cl)cc2)cccc1-c1nc2ncccc2o1	none (no result: DRD3 antagonist, Chronic BCR inh)
COc1cc(/C=N\n2nnnc2N)ccc1OCc1ccc(F)cc1	DRD3 antagonist -54.1
Cc1cc2nc3s/c(=C/c4ccc(-c5ccccc5C(=O)O)o4)c(=O)n3c2cc1C	D1 antagonist -38, D1 agonist 142
CC(Oc1ccc2ccccc2c1)C(=O)NNC(=O)Nc1ccccc1 (stereo not given)	D1 antagonist -37.1
COC(=O)[C@H](C)N(Cc1ccc(Cl)c(Cl)c1)S(=O)(=O)CCN1CCN(c2ccccc2)CC1	DRD3 antagonist -71 (no result: D1 antagonist, D1 agonist, D1 potentiator)
O=C(NCc1ccccc1Cl)c1ccc(Nc2nc3ccccc3n3nnnc23)cc1	none (no result: DRD3 antagonist, Chronic BCR inh)
O=C(Cc1ccccc1)Nc1c(C(=O)N2CCN(c3ccc(F)cc3)CC2)oc2ccccc12	D1 antagonist -43 (no result: DRD3 antagonist, Chronic BCR inh)
CN(CC(=O)Nc1ccc(N2CCOCC2)cc1)C(=O)c1cn(-c2ccccc2)nc1-c1ccccc1	none
Nc1nonc1C(=O)OCC(=O)N1CCOCC1	none
CCOC(=O)c1c(NC(=O)CCCOc2ccc(C)cc2)sc2c1CCC(C)C2 (stereo not given)	none (no result: DRD3 antagonist, Chronic BCR inh)
Cc1ccc(C)c(OCC(=O)NNC(=O)CCN2CCN(c3ccccc3)CC2)c1	DRD3 antagonist -71
c1cc(CNC2C3CC4CC(C3)CC2C4)ccn1 (stereo not given)	DRD3 antagonist -56.8
C=CCn1c(SCC(=O)N(C)C2CCS(=O)(=O)C2)nnc1-c1ccncc1 (stereo not given)	DRD3 antagonist -54
Cc1ccccc1NC(=O)Cn1cc(S(=O)(=O)N2CCCC2)c(S(=O)(=O)N2CCCC2)c1	none (no result: DRD3 antagonist, Chronic BCR inh)
CCOC(=O)Cc1csc(NC(=O)c2ccc(Br)cc2)n1	Chronic BCR inh inconclusive
CCCCn1c(=O)c(Cc2ccccc2)c(O)c2ccccc21	none
Cc1nnc(N2CCN(C(=O)Nc3cccc(C(F)(F)F)c3)CC2)c2nn(-c3ccccc3)c(C)c12	none (no result: DRD3 antagonist, Chronic BCR inh)
O=C(COc1ccc2c(-c3ccccc3)cc(=O)oc2c1)Nc1cccnc1	D1 antagonist -33
O=C(COc1cc(Cl)c(Cl)cc1Cl)Nc1ccncc1	D1 antagonist -30.0
Cc1cccc(NC(=O)c2cnc3sccn3c2=O)c1	Chronic BCR inh inconclusive
